40 compounds from PubChem BioAssay (NCATS) can be followed below.

Active and inactive are the calls of the source. How the calls were made is not given here.
Potency means the concentration at half of the fitted maximal effect.

The experiment has as its system HIV-1 nucleocapsid protein NCp7 (binding to TG oligonucleotide). Kind of experiment: HIV Nucleocapsid (AID 346).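 Further: potency is for inhibitors that block NC binding and lower polarization.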 To be noted: HIV-1 NC / fluorescein-TGTGTGTG probe, fluorescence polarization. In outline: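 Fluorescence polarization readout: labelled TG4xF oligo (10 nM) with 100 nM nucleocapsid protein, high-salt (250mM NaCl) Hepes pH 7.5 buffer containing zinc and fresh reducing agents. Compounds added by pin tool; incubation 1 hr, room temperature.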
In general terms: Polarisation of emitted light reports the rotation of a fluorescent probe.
As to `CN1CCN(c2ncnc3ccc(-c4cccc(NS(C)(=O)=O)c4)cc23)CC1`, the Potency is > 20 µM (inactive). The result for `CCNc1ncc2nc(-c3cc(F)cc(F)c3)c(=O)n(Cc3cccs3)c2n1` reads > 20 µM (inactive); that for `COc1ccccc1CNc1ccnc(-c2ccccc2Cl)n1`, > 20 µM (inactive); that for `Cn1c(=O)c(-c2ccccc2)nc2cnc(OCc3ccccc3)nc21`, > 20 µM (inactive). The result for `O=S(=O)(c1ccccc1)N1CCC2(CC1)CN(c1ccncc1)C2` reads > 20 µM (inactive).

With `COCC(=O)N1CCC2(CC1)CCN(c1ccccn1)CC2`, the Potency was > 20 µM (inactive). The result for `O=C(c1cc(C(F)(F)F)cc(C(F)(F)F)c1)N1CCC[C@@]2(CCN(Cc3ccncc3)C2)C1` reads > 20 µM (inactive); that for `CC(=O)N1CCC2(CCCN(C(=O)Nc3cccc(C#N)c3)C2)CC1`, > 20 µM (inactive); that for `Cc1ccccc1-c1ccc2ncnc(-n3ccnc3)c2c1`, > 20 µM (inactive). The result for `CN(C)c1ncc2nc(-c3ccccc3)c(=O)n(-c3ccccc3)c2n1` reads > 20 µM (inactive). The result for `COc1ccc(CNc2ccnc(-c3ccc4c(c3)OCO4)n2)c(OC)c1` reads > 20 µM (inactive); that for `Cc1noc(C)c1C(=O)N1CCC2(CCCN(C(=O)Nc3cccc(F)c3)C2)CC1`, > 20 µM (inactive). On to `FC(F)(F)c1ccccc1-c1cc(NCCN2CCOCC2)ncn1`, for which the Potency is > 20 µM (inactive). The result for `COc1ccc(NC(=O)N2CCCC3(CCN(C(=O)c4cc(C(F)(F)F)cc(C(F)(F)F)c4)CC3)C2)cc1` reads > 20 µM (inactive).

As to `c1ccc(CNc2ncncc2-c2ccoc2)cc1`, the Potency was > 20 µM (inactive). The result for `O=c1cnc2cnc(Oc3ccccc3)nc2n1C1CC1` reads > 20 µM (inactive); that for `O=C(c1ccco1)N1CCC2(CC1)CN(Cc1cc(C(F)(F)F)cc(C(F)(F)F)c1)C2`, > 20 µM (inactive); that for `COc1ccccc1-c1cncnc1NCc1cccnc1`, > 20 µM (inactive). With `c1ccc2c(N3CCOCC3)nc(-c3ccoc3)nc2c1`, the Potency is > 20 µM (inactive).

In the case of `COc1ccc(CNc2ccnc(-c3ccccc3OC)n2)c(OC)c1`, the Potency is > 20 µM (inactive). The result for `CNc1ncnc2ccc(-c3ccccc3C)cc12` reads > 20 µM (inactive); that for `COc1ncc2ncc(=O)n(C3CC3)c2n1`, > 20 µM (inactive).

`COCC(=O)N1CCC2(CC1)CN(C(=O)Nc1cccc(C#N)c1)C2`: the Potency is > 20 µM (inactive). The result for `COC(=O)N1CCC2(CC1)CN(C(=O)Nc1cccc(F)c1)C2` reads > 20 µM (inactive); that for `COc1ccc(NC(=O)N2CCCC3(CCN(C(=O)c4cccc(F)c4)CC3)C2)cc1`, > 20 µM (inactive). The result for `CCNc1ncc2nc(-c3ccccc3)c(=O)n(Cc3cccc(OC)c3)c2n1` reads > 20 µM (inactive). The result for `O=C(Nc1ccccc1)N1CCCC2(CCN(S(=O)(=O)c3ccccc3)CC2)C1` reads > 20 µM (inactive); that for `c1ccc(Nc2ncnc3ccc(-c4cccnc4)cc23)cc1`, > 20 µM (inactive). As to `COc1cccc(Cn2c(=O)c(C)nc3cnc(N(C)C)nc32)c1`, the Potency was > 4 µM (inactive).

In the case of `CS(=O)(=O)N1CCC[C@@]2(CCN(Cc3ccccc3)C2)C1`, the Potency was > 20 µM (inactive). For `O=C(c1csnn1)N1CCC2(CCN(Cc3nccs3)CC2)CC1`, the Potency is > 20 µM (inactive). The result for `COc1ncc2nc(-c3cccs3)c(=O)n(CCc3ccccc3)c2n1` reads > 20 µM (inactive).

As for `CCNc1ncc2nc(C)c(=O)n(Cc3cccc(OC)c3)c2n1`, the Potency was > 20 µM (inactive). The result for `CN(C)c1ccc(-c2cncnc2NCc2ccccc2)cc1` reads > 20 µM (inactive); that for `CNc1ncncc1-c1ccccc1CN(C)C`, > 20 µM (inactive); that for `O=c1c(-c2ccccc2)nc2cnc(Oc3ccccc3)nc2n1Cc1cccs1`, > 20 µM (inactive). For the compound `Cc1ccccc1-c1cncnc1N1CCN(C)CC1`, the Potency was > 20 µM (inactive). Regarding `O=C(c1cnccn1)N1CCC2(CC1)CCN(C(c1ccccc1)c1ccccc1)CC2`, the Potency was > 20 µM (inactive). The result for `COc1ccc2[nH]cc(CCNc3ncncc3-c3ccc4c(c3)OCO4)c2c1` reads > 20 µM (inactive); that for `COCCn1c(=O)c(-c2ccc(OC)cc2)nc2cnc(Oc3ccccc3)nc21`, > 20 µM (inactive).
